# Assay results taken from PubChem BioAssay (EPA / NIEHS).
# Several values for one entry are separate records, joined by “and”; a condition that tells them apart may be missing. Equal values may be shown once. The source holds several records for some structures; these can differ, active in one and inactive in another. Activity calls are given as the source filed them. The calls were made as follows: active = hit-call score of the fitted dose curve at least 0.9, where 1 is the maximum; inactive = score below 0.9.
# Tests used:
# [1] = BSK_KF3CT_SRB: Viability Assessment in the BioMAP Diversity Plus: KF3CT Assay (AID 2283069); settings: primary human keratinocytes with fibroblasts
# Summary of the method: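 Overt cytotoxicity is assessed as total protein by sulforhodamine B staining in parallel human skin co-cultures at 24 h after dosing. DMSO serves as negative control and baseline.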
# [2] = read-out: Interleukin-1 alpha (IL1a), IL1A (gene 3552); assay: BSK_KF3CT_IL1a: BioMAP Diversity Plus: KF3CT Assay for Interleukin-1 alpha (IL1a) Biomarker Activity (AID 2283070); settings: primary human keratinocytes with fibroblasts; actives raise or lower the signal
# Summary of the method: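 Readout is IL-1a level by ELISA, compared bidirectionally with DMSO as baseline. Cells: human keratinocytes co-cultured with foreskin fibroblasts, harvested 24 h post-dose.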
# [3] = read-out: TIMP metallopeptidase inhibitor 2 (TIMP2), TIMP2 (gene 7077); assay: BSK_KF3CT_TIMP2: BioMAP Diversity Plus: KF3CT Assay for TIMP metallopeptidase inhibitor 2 (TIMP2) Biomarker Activity (AID 2283071); settings: primary human keratinocytes with fibroblasts; actives raise or lower the signal
# Summary of the method: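 Measurements come from ELISA detection of TIMP-2 at 24 hours in a dosed human keratinocyte and foreskin fibroblast co-culture. DMSO serves as negative control and baseline.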
# [4] = read-out: C-C motif chemokine 2 (Homo sapiens) (UniProt P13500); assay: BSK_KF3CT_MCP1: BioMAP Diversity Plus: KF3CT Assay for Monocyte Chemoattractant Protein 1 (MCP1/CCL2) Biomarker Activity (AID 2283073); settings: primary human keratinocytes with fibroblasts; actives raise or lower the signal
# Summary of the method: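 ELISA read-out of MCP-1, 24 h post-dose, in primary human skin keratinocytes co-cultured with fibroblasts. Parallel SRB staining monitors cytotoxicity; changes fitted both directions relative to DMSO.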
# [5] = read-out: Matrix Metallopeptidase 9 (MMP9), MMP9 (gene 4318); assay: BSK_KF3CT_MMP9: BioMAP Diversity Plus: KF3CT Assay for Matrix Metallopeptidase 9 (MMP9) Biomarker Activity (AID 2283074); settings: primary human keratinocytes with fibroblasts; actives raise or lower the signal
# Summary of the method: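 Values come from bidirectional fitting relative to DMSO of MMP-9 levels, which were measured by ELISA. Measurements were taken 24 h after chemical dosing of a keratinocyte and foreskin fibroblast co-culture.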
# CD40, CD40 (gene 958) [6] = assay: BSK_LPS_CD40: BioMAP Diversity Plus: LPS Assay for CD40 Biomarker Activity (AID 2283076); settings: primary human HUVEC with PBMC; actives raise or lower the signal
# Summary of the method: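 In the LPS system of human endothelial cells with peripheral blood mononuclear cells, CD40 levels were read by ELISA 24 h post-treatment. Signal changes in either direction were fitted against the DMSO baseline, with parallel SRB protein staining.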
# [7] = read-out: E-selectin (Homo sapiens) (UniProt P16581); assay: BSK_LPS_Eselectin: BioMAP Diversity Plus: LPS Assay for Eselectin Biomarker Activity (AID 2283077); settings: primary human HUVEC with PBMC; actives raise or lower the signal
# Summary of the method: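 E-selectin ELISA on LPS-stimulated endothelial cell/PBMC co-cultures, read 24 h post-treatment; gains and losses fitted against DMSO. Parallel SRB staining (0.1% SRB after 10% TCA fixation, 560 nm) flags overt cytotoxicity.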
# [8] = read-out: Interleukin-8 (IL8), CXCL8 (gene 3576); assay: BSK_LPS_IL8: BioMAP Diversity Plus: LPS Assay for Interleukin-8 (IL8) Biomarker Activity (AID 2283078); settings: primary human HUVEC with PBMC; actives raise or lower the signal
# Summary of the method: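 ELISA read-out of IL-8 after 24 h chemical treatment of LPS-activated endothelial/PBMC human primary co-cultures. Changes either up or down relative to DMSO; overt cytotoxicity checked by sulforhodamine B staining in parallel wells.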
# [9] = BSK_LPS_SRB: Viability Assessment in the BioMAP Diversity Plus: LPS Assay (AID 2283079); settings: primary human HUVEC with PBMC;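 also: total protein by sulforhodamine B absorbance as a cytotoxicity measure; measured one day after compound addition; fitted in both directions against DMSO so loss or gain of signal counts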
# Summary of the method: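 SRB viability endpoint: cells fixed with 10% TCA, stained with 0.1% SRB, read at 560 nm, 24 h post-dose. HUVEC/PBMC co-culture; signal change in either direction scored relative to DMSO.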
# [10] = read-out: Interleukin-1 alpha (IL1a), IL1A (gene 3552); assay: BSK_LPS_IL1a: BioMAP Diversity Plus: LPS Assay for Interleukin-1 alpha (IL1a) Biomarker Activity (AID 2283080); settings: primary human HUVEC with PBMC; actives raise or lower the signal
# Summary of the method: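 Readout is IL-1a level by ELISA, 24 h post-dose, fitted as gain or loss relative to DMSO. System: LPS-activated human primary co-culture of vascular endothelium and peripheral blood mononuclear cells, with parallel SRB total-protein cytotoxicity.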
# [11] = read-out: Monocyte Chemoattractant Protein-1 (MCP1), CCL2 (gene 6347); assay: BSK_LPS_MCP1: BioMAP Diversity Plus: LPS Assay for Monocyte Chemoattractant Protein-1 (MCP1) Biomarker Activity (AID 2283081); settings: primary human HUVEC with PBMC; actives raise or lower the signal;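 as to AC50: secreted MCP-1 protein quantified by ELISA in culture supernatant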
# Summary of the method: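 Secreted MCP-1 read by ELISA at 24 h post-dosing in an LPS-activated co-culture of endothelial cells with peripheral blood mononuclear cells. Fits run in both directions, DMSO as baseline; parallel SRB staining tracks overt cytotoxicity.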
# [12] = BSK_LPS_PGE2: BioMAP Diversity Plus: LPS Assay for Prostaglandin E2 (PGE2) Biomarker Activity (AID 2283082); settings: primary human HUVEC with PBMC; actives raise or lower the signal;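 as to AC50: secreted prostaglandin E2 measured by ELISA in LPS-stimulated co-culture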
# Summary of the method: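 Primary human endothelial cells and blood mononuclear cells, co-cultured with LPS, receive test chemical; PGE2 ELISA follows at 24 h, with SRB-stained parallel cultures flagging cytotoxicity.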
# [13] = read-out: Macrophage colony-stimulating factor (MCSF), CSF1 (gene 1435); assay: BSK_LPS_MCSF: BioMAP Diversity Plus: LPS Assay for Macrophage colony-stimulating factor (MCSF) Biomarker Activity (AID 2283083); settings: primary human HUVEC with PBMC; actives raise or lower the signal
# Summary of the method: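 Bidirectional fitting against DMSO was applied to M-CSF levels read by ELISA at 24 h post-dose. The system pairs human umbilical vein endothelium with peripheral blood mononuclear cells; parallel SRB staining tracked cytotoxicity.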
# [14] = read-out: Tissue Factor, F3 (gene 2152); assay: BSK_LPS_TissueFactor: BioMAP Diversity Plus: LPS Assay for Tissue Factor Biomarker Activity (AID 2283084); settings: primary human HUVEC with PBMC; actives raise or lower the signal
# Summary of the method: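 Compound was added to an endothelial cell/PBMC co-culture, and after 24 h tissue factor (CD142) was read by ELISA. Gain or loss of signal was fitted against a DMSO baseline, and parallel SRB staining (560 nm) tracked overt cytotoxicity.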
# [15] = read-out: Tumor necrosis factor (Homo sapiens) (UniProt P01375); assay: BSK_LPS_TNFa: BioMAP Diversity Plus: LPS Assay for Tumour Necrosis Factor alpha (TNFa) Biomarker Activity (AID 2283085); settings: primary human HUVEC with PBMC; actives raise or lower the signal;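 as to AC50: TNFa protein level quantified by ELISA in the co-culture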
# Summary of the method: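 ELISA-based TNFa endpoint in a human endothelial–PBMC co-culture sampled 24 h post-exposure. Curves were fitted in both directions using DMSO as baseline of activity.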
# [16] = read-out: Vascular cell adhesion molecule 1 (VCAM1), VCAM1 (gene 7412); assay: BSK_LPS_VCAM1: BioMAP Diversity Plus: LPS Assay for Vascular cell adhesion molecule 1 (VCAM1) Biomarker Activity (AID 2283086); settings: primary human HUVEC with PBMC; actives raise or lower the signal
# Summary of the method: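 Measured by ELISA: VCAM-1 in LPS-activated HUVEC/PBMC co-cultures 24 h after treatment. Values reflect bidirectional fitting with DMSO as baseline.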
# CD38, CD38 (gene 952) = assay: BSK_SAg_CD38: BioMAP Diversity Plus: SAg Assay for CD38 Biomarker Activity (AID 2283087); settings: primary human HUVEC with PBMC; actives raise or lower the signal
# Summary of the method: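 Measures CD38 on a human endothelial/PBMC co-culture driven by SEB and TSST-1, 24 h after compound exposure, using ELISA with fluorescence detection; DMSO defines baseline for bidirectional curve fitting.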
# CD40, CD40 (gene 958) [17] = assay: BSK_SAg_CD40: BioMAP Diversity Plus: SAg Assay for CD40 Biomarker Activity (AID 2283088); settings: primary human HUVEC with PBMC; actives raise or lower the signal
# Summary of the method: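 CD40 is measured by fluorescence ELISA in an endothelial/PBMC primary human co-culture at 24 h post-dose. Fitting is bidirectional, DMSO baseline. Parallel SRB staining (560 nm) flags cytotoxicity.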
# Tumor necrosis factor (Homo sapiens), sequence (P01375 whole entry, looked up): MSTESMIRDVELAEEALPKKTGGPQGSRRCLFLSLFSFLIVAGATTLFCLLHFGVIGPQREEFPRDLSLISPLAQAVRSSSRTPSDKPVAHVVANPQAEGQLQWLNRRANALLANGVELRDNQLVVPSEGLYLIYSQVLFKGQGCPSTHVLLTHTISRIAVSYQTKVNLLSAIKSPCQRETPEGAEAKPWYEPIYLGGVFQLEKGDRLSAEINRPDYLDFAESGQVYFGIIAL
# E-selectin (Homo sapiens), sequence (P16581 whole entry, looked up): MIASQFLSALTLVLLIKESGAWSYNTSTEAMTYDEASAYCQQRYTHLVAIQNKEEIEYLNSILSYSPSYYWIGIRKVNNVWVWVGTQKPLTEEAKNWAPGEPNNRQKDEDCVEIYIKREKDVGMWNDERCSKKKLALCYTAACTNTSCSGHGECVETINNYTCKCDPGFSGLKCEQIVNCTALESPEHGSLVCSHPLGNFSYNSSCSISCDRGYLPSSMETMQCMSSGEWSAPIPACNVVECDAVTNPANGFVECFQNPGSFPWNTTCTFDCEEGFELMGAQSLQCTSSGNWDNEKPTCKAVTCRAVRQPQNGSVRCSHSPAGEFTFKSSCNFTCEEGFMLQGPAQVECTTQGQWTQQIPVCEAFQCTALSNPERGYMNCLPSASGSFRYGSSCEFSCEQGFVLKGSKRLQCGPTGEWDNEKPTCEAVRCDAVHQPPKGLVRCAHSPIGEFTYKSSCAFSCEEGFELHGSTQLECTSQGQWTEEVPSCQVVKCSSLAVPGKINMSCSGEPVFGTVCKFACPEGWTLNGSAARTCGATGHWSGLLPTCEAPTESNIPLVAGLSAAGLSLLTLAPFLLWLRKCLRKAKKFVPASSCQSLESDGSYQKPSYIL
smiles,measurement,setting,value
FC(F)(F)C(F)(C(F)(F)F)C(F)(F)C(F)(F)CC1CO1 (centres undefined),outcome,[1],inactive
same,outcome,[2],inactive
same,outcome,[3],inactive
same,outcome,[4],inactive
same,outcome,[5],inactive
same,outcome,"CD40, CD40 (gene 958) [6]",inactive
same,outcome,[7],inactive
same,outcome,[8],inactive
same,outcome,[9],inactive
same,outcome,[10],inactive
same,outcome,[11],inactive
same,outcome,[12],inactive
same,outcome,[13],inactive
same,outcome,[14],inactive
same,outcome,[15],inactive
same,outcome,[16],inactive
same,outcome,"CD38, CD38 (gene 952)",inactive
same,outcome,"CD40, CD40 (gene 958) [17]",inactive
O=C(O)C=CC(F)(C(F)(F)F)C(F)(F)F,outcome,[1],inactive
same,outcome,[2],inactive
same,outcome,[3],inactive
same,outcome,[4],inactive
same,outcome,[5],inactive
same,outcome,"CD40, CD40 (gene 958) [6]",inactive
same,outcome,[7],inactive
same,outcome,[8],inactive
same,outcome,[9],inactive
same,outcome,[10],inactive
same,outcome,[11],inactive
same,outcome,[12],inactive
same,outcome,[13],inactive
same,outcome,[14],inactive
same,outcome,[15],inactive
same,outcome,[16],inactive
same,outcome,"CD38, CD38 (gene 952)",inactive
same,outcome,"CD40, CD40 (gene 958) [17]",inactive
OCC(F)(F)OC(F)(F)C(F)(F)OC(F)(F)C(F)(F)OC(F)(F)F,AC50,[1],48.3 µM (active) and 48.1 µM (active)
same,AC50,[3],51.7 µM (active) and 45 µM (active)
same,AC50,[4],49.3 µM (active) and 22.2 µM (active)
same,AC50,"CD40, CD40 (gene 958) [6]",41 µM (active)
same,outcome,"CD40, CD40 (gene 958) [6]",inactive
same,outcome,[7],inactive
same,AC50,[8],47.4 µM (active) and 51.8 µM (active)
same,outcome,[9],inactive
same,AC50,[10],55.1 µM (active)
same,outcome,[10],inactive
same,AC50,[11],52.2 µM (active)
same,outcome,[11],inactive
same,AC50,[12],30 µM (active) and 46.8 µM (active)
same,outcome,[13],inactive
same,AC50,[14],49.8 µM (active)
same,outcome,[14],inactive
same,AC50,[15],50.8 µM (active) and 53.5 µM (active)
same,AC50,[16],42.8 µM (active)
same,outcome,[16],inactive
same,AC50,"CD38, CD38 (gene 952)",48.8 µM (active)
same,outcome,"CD38, CD38 (gene 952)",inactive
same,AC50,"CD40, CD40 (gene 958) [17]",41.6 µM (active)
same,outcome,"CD40, CD40 (gene 958) [17]",inactive
